High-throughput results as filed in PubChem.
Most compounds without a hit are left out; they make up all but 10% or so of the library.
JMJD2A Tudor inh: inhibitors of human JMJD2A Tudor domain. O75164. AlphaScreen JMJD2A-Tudor / H3K4me3 peptide binding. Potency, µM (top dose mostly 114 µM), usual class: inhibitors. hit rate 4.4% among 390,000. AID 504339; further: nearly all actives have a fitted effect of over 50% in size
HP1b chromo inh: HP1-beta chromodomain-methylated histone interaction inhibition. AlphaScreen HP1-beta / biotin-H3K9me3 peptide binding. Potency, µM (titrated, usually from 114 µM), most hits filed as inhibitors. hit rate 0.56% among 390,000; further: nearly all actives have a fitted effect of over 70% in size
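Compound inhibition of the preformed complex between 50 nM HP1-beta and 50 nM biotinylated H3K9me3 peptide was read by AlphaScreen. Buffer was PBS pH 7.4 with 0.01% Tween-20. Incubations ran 30 min at room temperature, with 10 ug/mL donor/acceptor beads.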
GLS inhibitor: glutaminase GLS (human) inhibition; GLS enzymatic activity, qHTS titration; Potency, µM (top dose mostly 45.5 µM), hits mostly inhibitors; O94925; hit rate 0.21% among 410,000
Target sequence (O94925 whole entry, looked up): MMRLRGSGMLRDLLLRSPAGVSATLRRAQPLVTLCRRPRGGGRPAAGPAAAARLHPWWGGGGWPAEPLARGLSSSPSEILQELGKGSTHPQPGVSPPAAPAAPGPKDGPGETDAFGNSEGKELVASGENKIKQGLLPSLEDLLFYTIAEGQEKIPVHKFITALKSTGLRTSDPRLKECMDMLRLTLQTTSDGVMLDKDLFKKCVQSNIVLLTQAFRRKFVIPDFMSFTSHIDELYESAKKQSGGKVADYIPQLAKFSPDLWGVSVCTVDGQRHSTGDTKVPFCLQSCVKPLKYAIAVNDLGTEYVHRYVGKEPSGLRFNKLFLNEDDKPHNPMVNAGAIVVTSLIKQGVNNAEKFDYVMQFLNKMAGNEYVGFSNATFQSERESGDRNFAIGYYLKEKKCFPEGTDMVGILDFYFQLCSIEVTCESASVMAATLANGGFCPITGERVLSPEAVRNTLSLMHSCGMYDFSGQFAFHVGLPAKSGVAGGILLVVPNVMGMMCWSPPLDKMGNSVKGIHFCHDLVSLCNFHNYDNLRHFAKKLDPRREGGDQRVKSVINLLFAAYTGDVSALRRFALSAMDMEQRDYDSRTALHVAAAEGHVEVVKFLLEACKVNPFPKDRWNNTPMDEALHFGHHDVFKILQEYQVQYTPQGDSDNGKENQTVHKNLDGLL
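Compounds were pin-transferred onto hKGA, after which L-glutamine (1 mM solution) and a detection mix of glutamate oxidase, HRP and Amplex Red were added. Initial and 30 min RT fluorescence reads were collected.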
BAZ2B inh: blocks human BAZ2B; Q9UIF8; AlphaScreen BAZ2B-H3K14Ac peptide displacement; Potency, µM (doses to about 114 µM), hits mostly inhibitors; hit rate 4.4% among 360,000; further: nearly all actives have a fitted effect of over 60% in size
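Compounds, titrated to a top concentration of 110 uM, were incubated 30 min at room temperature with preformed BAZ2B/acetyl-K14 H3 peptide complex (50 nM each). Proximity signal was measured by AlphaScreen after 20 min with beads.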
G9a inh: G9a (human) methyltransferase inhibition | Q96KQ7 | G9a H3K9 monomethylation, AlphaScreen, 2 h | Potency, µM (top dose mostly 102 µM), most hits filed as inhibitors | hit rate 8.8% among 350,000 | AID 504332; further: nearly all actives have a fitted effect of over 75% in size
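Step 1: enzyme (final 20 nM) with compound, 15 min RT. Step 2: substrate peptide 500 nM and SAM 20 uM, 2 h RT. Step 3: anti-H3K9me1 antibody and AlphaScreen beads, 10 min, then plate read.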
Hits are given with their value; n = inactive; u = inconclusive; x = not tested or not shown; ! = a repeat was not active; [ ] = another dose, or the depositor's remark. The call rests on the fitted dose curve; in most records, active means well fitted curve in the direction sought with a large enough effect; inconclusive means small, poorly fitted or top-dose-only effect, or another doubt; inactive means no such curve, though single readings can be large; an effect the other way counts as inactive or inconclusive.

SMILES | JMJD2A Tudor inh | HP1b chromo inh | GLS inhibitor | BAZ2B inh | G9a inh
CC(=O)c1c(C)[nH]c(C(=O)OCc2ccc(Br)cc2)c1C | n | n | n | n | n
COc1ccc(C(=O)N/N=C/c2sc3ccccc3c2O)cc1 | u | n | 15.8µM | 44.7µM | 50.1µM
CC(NC(=O)c1cccs1)c1ccc(Br)cc1 (stereo not drawn) | u | n | n | x | x
CC1(C)CO[C@@H](CC(=O)O)CN1 | x | x | n | x | n
CCCCc1nnc2c(N(C)S(=O)(=O)c3ccccc3)nc3ccccc3n12 | n | n | n | n | 70.8µM
COc1cccc(C2C(C(=O)c3cc4ccccc4o3)=C(O)C(=O)N2c2cc(C)on2)c1OC (stereo not drawn) | u | n | n | n | 45µM
COC(=O)c1ccc2c(=O)n(CCCCCC(=O)NCCc3ccc(Cl)cc3)c(=O)[nH]c2c1 | n | n | n | n | n
O=S(=O)(c1cccc(Cl)c1)N1CCN(c2nc(-c3cccs3)nc3ccccc23)CC1 | n | n | x | x | x
CCCn1ccc2c(OCC(=O)Nc3ccc(OC)c(OC)c3)cccc2c1=O | n | n | n | n | n
CCc1ccc(NC(=O)c2ccc3[nH]c(C)c(C)c3c2)cc1 | n | n | n | n | n
O=C1C(Cl)=C(N2CCN(c3ccccc3[N+](=O)[O-])CC2)C(=O)c2ccccc21 | 5µM | 8.9µM | n | 2.5µM | 7.9µM
CC(C)c1cc(C(=O)Nc2sc3c(c2C#N)CCC3)no1 | n | n | n | n | u
Cc1nc(NC(=O)CCN2C(=O)C3CC=CCC3C2=O)sc1C (stereo not drawn) | n | n | n | n | n
COc1cccc(/C=C/C(=O)c2ccc3c(c2)OCO3)c1OC | n | n | n | n | n[12.7 µM]
O=[N+]([O-])c1ccc(Nc2cccc3c2[nH]c2c(-c4ccccc4)nccc23)c([N+](=O)[O-])c1 | u | n | n | x | x
CCN(CC)CCCNC(=O)c1ccc2c(c1)sc1nc(-c3ccc(C)cc3)cn12 | u | n | n | 40µM | 11µM
COCCCNCCCCOc1c(Cl)cc(C)cc1Br | 2.51µM | u | n | 22.4µM | x
O=C(NC1CCCCC1)C(c1ccncc1)N(C(=O)Cn1nnc(-c2cccs2)n1)C1CCCC1 (stereo not drawn) | n | n | n | n | 22µM
O=C(Nc1ccc(Cl)cc1)Nc1ccccc1Sc1ncc([N+](=O)[O-])s1 | u | n | n | 28.2µM | x
C=CCn1c(CSCc2ccc(F)cc2)n[nH]c1=S | n | n | n | n | x
CC1(C)CC(=O)c2cc(C#N)c(=O)n(-c3ccc(Cl)cc3)c2C1 | n | n | n | n | 14µM
CC1CC(C)CN(C(=O)c2cccc(S(=O)(=O)Nc3cc(C(F)(F)F)ccc3Cl)c2)C1 (stereo not drawn) | n | n | n | 79µM | u
CC(=O)N/C(=C\c1ccc(F)cc1)C(=O)NC(C(=O)O)C(C)C (stereo not drawn) | n | n | n | n | 56.2µM
CC(C)(C)OC(=O)N1CCC[C@H]1C(=O)N1CCC[C@H]1C(=O)NCc1ccc(F)cc1F | x | x | n | x | x
CCOc1ccc(-c2c(C)nn3c(-c4ccccc4)c(C(=O)NCCOC)cnc23)cc1OCC | n | n | n | n | n
SMILES | JMJD2A Tudor inh | HP1b chromo inh | GLS inhibitor | BAZ2B inh | G9a inh
COc1ccccc1NC(=O)C1(C)Cc2ccccc2C(=O)O1 (stereo not drawn) | n | n | n | n | 50µM
O=C1NC(=S)N/C1=C/c1cc([N+](=O)[O-])ccc1O | n | n | n | n | 11.2µM
Cc1cccc(C(=O)NCC(c2cccs2)N2CCOCC2)c1 (stereo not drawn) | n | n | n | n | 7.94µM
CCn1c(CNC(=O)c2ccc(OC)cc2)nnc1SCC(=O)c1ccccc1 | 20µM | u | n | n | n
O=C(Cn1c(=O)c2cccn2c2ccc(F)cc21)NCCCN1CCN(c2ccccc2F)CC1 | n | n | n | n | 45µM
O=C(Nc1cccc(C(F)(F)F)c1)c1csc([C@@H]2O[C@H](CO)[C@H](O)[C@H](O)[C@H]2O)n1 | x | x | n | x | x
O=C(NC(C(=O)N/N=C/c1cc([N+](=O)[O-])ccc1O)c1n[nH]c(=O)c2ccccc12)c1ccccc1 (stereo not drawn) | 45µM | n | n | 32µM | u
O=C(N/N=C\c1ccc(F)cc1)c1csnn1 | n | n | n | n | 1.58µM
CC(CCc1ccccc1)NCc1cccc2ccccc12 (stereo not drawn) | 25µM | n | n | n[0.457 µM] | u
CCOc1ccccc1NC(=O)N1CCC2(CC1)Oc1ccccc1C(=O)N2Cc1ccccc1F | n | n | n | n | n
CCN(Cc1cc(=O)[nH]c2ccccc12)C(=O)c1ccc(C)cc1 | n | n | n | n | n
Cc1ccc(C)c(N2CCN(C(=O)c3ccc4[nH]c(C)c(C)c4c3)CC2)c1 | 79µM | n | n | n | n
Cc1ccc(OCC(=O)Nc2ccon2)c([N+](=O)[O-])c1 | n | n | n | n | u
O=C(O)CSC1=NC(=Nc2cccc(Cl)c2)C2(CCCCC2)N1c1ccccc1 | 44.7µM | u | n | n | 3.55µM
COc1cc(CN2CCc3ccccc3C2)ccc1O | 20µM | u | n | 50µM | 14µM
COc1cccc(NC(=S)NC(=O)c2cccnc2)c1 | n | n | n | n | 7.9µM
CC1(C)CC(NS(=O)(=O)OCC(Cl)(Cl)Cl)c2cc(C#N)ccc2O1 (stereo not drawn) | 31.6µM | n | n | n | n
COc1ccc(C(=O)Nc2cc(-c3cccc(C)c3)nn2-c2ccccc2)cc1 | n | n | n | n | n
O=C(N/N=C/c1cccnc1)c1ccc(NC(=O)c2cccc(Cl)c2)cc1 | n | u | n | n | 32µM
CCOC(=O)C1CCCN(C(=O)CSc2ccc(NC(C)=O)cc2)C1 (stereo not drawn) | n | n | n | n | 35µM
CC(C)(C)S(=O)(=O)/C(C#N)=C/c1sccc1C1OCCO1 | 70.8µM | n | n | n | n
CCCNC(=O)OC[C@H]1O[C@H](CCO/N=C(\C)CCN2CCc3nc(-c4ccccc4)c(-c4ccccc4)cc3C2)C=C[C@@H]1Oc1ccc(OC)cc1 | x | x | x | n | u
C=CCOc1ccc(CN(C)C(=O)CNC(=O)c2ccc(-c3ccccc3)cc2)cc1 | u | n | n | n | n
OCc1cc(C(O)CNCCCCCCOCCCCc2ccccc2)ccc1O (stereo not drawn) | n | n | n | n | 35µM!
COc1cc(NC(=O)C(CCSC)NS(=O)(=O)c2ccc3c(c2)oc(=O)n3C)cc(OC)c1 (stereo not drawn) | n | n | n | n | n
SMILES | JMJD2A Tudor inh | HP1b chromo inh | GLS inhibitor | BAZ2B inh | G9a inh
Cc1cc(Cl)ccc1OC(C)C(=O)NNC(=O)C1CCCCC1C(=O)O (stereo not drawn) | n | n | n | n | n[0.501 µM]
COc1ccccc1N1CCN(Cc2cc3c(cc2O)OCO3)CC1 | u | n | n | u | 10µM
OC1COCOC1C(O)C1OCOCC1O (stereo not drawn) | n | n | n | x | x
CCOC(=O)c1ccc(NC(=O)c2c(N3CCCC3=O)c3cc(OC)ccc3n2C)cc1 | n | n | n | n | n
Cn1nc(C(=O)NCC(=O)Nc2ccc(F)c(F)c2)ccc1=O | x | x | n | x | x
CCOc1ccc(-c2cc(C(=O)NCCCN3CCCC3)c3ccccc3n2)cc1 | n | n | n | n | u
